Measurements: publication PMC11006913

These sequences were tested against HOXD13 (Homo sapiens, UniProt P35453 263-343) (assay: PBM; 200 nM protein, PBS). Details: dsDNA, one strand shown.
Sequence of HOXD13 (Homo sapiens, UniProt P35453 263-343) (P35453 263-343): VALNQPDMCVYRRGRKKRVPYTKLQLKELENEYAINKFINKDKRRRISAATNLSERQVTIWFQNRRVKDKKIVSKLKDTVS
With CCCAGCGC the binding signal was 9.38 upbm affinity estimate (log intensity, higher = more binding, comparable within an allelic series).
AGTTTATG was tested, and the binding signal was 11.9 upbm affinity estimate (log intensity, higher = more binding, comparable within an allelic series).
With AGCCGCCG the binding signal was 9.52 upbm affinity estimate (log intensity, higher = more binding, comparable within an allelic series).
For AGCCACCG, the binding signal was 9.56 upbm affinity estimate (log intensity, higher = more binding, comparable within an allelic series).
For AGGGCAGC, the binding signal was 9.49 upbm affinity estimate (log intensity, higher = more binding, comparable within an allelic series).

The sequences below were run against ALX3 (Homo sapiens, UniProt O95076 139-225) (assay: PBM; 200 nM protein, PBS). Details: dsDNA, one strand shown.
Sequence of ALX3 (Homo sapiens, UniProt O95076 139-225) (O95076 139-225): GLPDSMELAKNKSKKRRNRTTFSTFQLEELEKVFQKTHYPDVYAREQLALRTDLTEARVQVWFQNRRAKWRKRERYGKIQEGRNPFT
With CCTGGGGC the binding signal was 7.69 upbm affinity estimate (log intensity, higher = more binding, comparable within an allelic series).
For GGACGTCC, the binding signal was 7.9 upbm affinity estimate (log intensity, higher = more binding, comparable within an allelic series).
In the case of CAGCCGCG, the binding signal is reported as 7.7 upbm affinity estimate (log intensity, higher = more binding, comparable within an allelic series).

The sequences below were run against ALX3 (Homo sapiens, UniProt O95076 139-225, L168Q) (assay: PBM; 200 nM protein, PBS). Details: dsDNA, one strand shown.
Sequence of ALX3 (Homo sapiens, UniProt O95076 139-225, L168Q) (O95076 139-225 L168Q): as the sequence (O95076 139-225) above, with L30Q counted along it
For CCTGGGGC, the binding signal was 7.69 upbm affinity estimate (log intensity, higher = more binding, comparable within an allelic series).
GGACGTCC was tested, and the binding signal was 7.79 upbm affinity estimate (log intensity, higher = more binding, comparable within an allelic series).
CAGCCGCG was tested, and the binding signal was 7.68 upbm affinity estimate (log intensity, higher = more binding, comparable within an allelic series).

What follows are sequences tested against HOXD13 (Homo sapiens, UniProt P35453 263-343, T313A) (assay: PBM; 200 nM protein, PBS). Details: dsDNA, one strand shown.
Sequence of HOXD13 (Homo sapiens, UniProt P35453 263-343, T313A) (P35453 263-343 T313A): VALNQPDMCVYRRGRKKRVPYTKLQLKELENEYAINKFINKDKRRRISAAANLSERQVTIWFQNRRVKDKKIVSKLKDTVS
For CCCAGCGC, the binding signal was 9.56 upbm affinity estimate (log intensity, higher = more binding, comparable within an allelic series).
For AGTTTATG, the binding signal was 11.5 upbm affinity estimate (log intensity, higher = more binding, comparable within an allelic series).
For AGCCGCCG, the binding signal was 9.57 upbm affinity estimate (log intensity, higher = more binding, comparable within an allelic series).
AGCCACCG was tested, and the binding signal was 9.66 upbm affinity estimate (log intensity, higher = more binding, comparable within an allelic series).
In the case of AGGGCAGC, the binding signal is reported as 9.66 upbm affinity estimate (log intensity, higher = more binding, comparable within an allelic series).

The sequences below were run against ALX3 (Homo sapiens, UniProt O95076 139-225, L168V) (assay: PBM; 200 nM protein, PBS). Details: dsDNA, one strand shown.
Sequence of ALX3 (Homo sapiens, UniProt O95076 139-225, L168V) (O95076 139-225 L168V): as the sequence (O95076 139-225) above, with L30V counted along it
For CCTGGGGC, the binding signal was 7.65 upbm affinity estimate (log intensity, higher = more binding, comparable within an allelic series).
In the case of GGACGTCC, the binding signal is reported as 7.85 upbm affinity estimate (log intensity, higher = more binding, comparable within an allelic series).
With CAGCCGCG the binding signal was 7.67 upbm affinity estimate (log intensity, higher = more binding, comparable within an allelic series).

What follows are sequences tested against ALX3 (Homo sapiens, UniProt O95076 139-225, N203S) (assay: PBM; 200 nM protein, PBS). Details: dsDNA, one strand shown.
Sequence of ALX3 (Homo sapiens, UniProt O95076 139-225, N203S) (O95076 139-225 N203S): as the sequence (O95076 139-225) above, with N65S counted along it
In the case of CCTGGGGC, the binding signal is reported as 7.61 upbm affinity estimate (log intensity, higher = more binding, comparable within an allelic series).
GGACGTCC was tested, and the binding signal was 7.79 upbm affinity estimate (log intensity, higher = more binding, comparable within an allelic series).
For ATATTAAA, the binding signal was 8.68 upbm affinity estimate (log intensity, higher = more binding, comparable within an allelic series).
With CAGCCGCG the binding signal was 7.74 upbm affinity estimate (log intensity, higher = more binding, comparable within an allelic series).
